Here are results for 60 sequences from paper PMC5515408, “Sequence-specific DNA binding by MYC/MAX to low-affinity non-E-box motifs”.

The full ranking holds about 4,500 sequences; the median of “log2 normalized fluorescence” is about -0.34, and the highest 2% start at about 3.3. The entries come from a sample that favours the highest values as a whole.

Chain of MAX:MAX (p21) (P61244 other isoform, or with tags, fused parts or gaps): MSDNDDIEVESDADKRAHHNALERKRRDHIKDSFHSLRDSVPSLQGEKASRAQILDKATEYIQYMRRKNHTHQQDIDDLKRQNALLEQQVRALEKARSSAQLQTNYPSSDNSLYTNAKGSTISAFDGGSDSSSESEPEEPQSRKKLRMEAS

The target of this assay is MAX:MAX (p21) (human, UniProt P61244-2 1-151). As to the kind of experiment: protein-binding microarray (anti-MAX antibody); PBM: 15 mM Tris-HCl pH 7.5, 100 mM KCl, 0.075% NP40, 7.5 mM beta-mercaptoethanol, 375 ng/ul BSA, 8 ng/ul poly(dA-dT):(dA-dT), 550 ng complex, 60 min, room tempe; high values mean tight binding. The following applies: protein: recombinant; tags: 6xHis; chain copies: 2; label: 3' end of printed strand (linker) attached to glass slide; dsDNA, one strand shown. In a few lines:
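Binding, given as log2 normalized fluorescence, was measured on a custom Agilent glass array. The array bore ~5000 unique 12-nt sequences spotted in triplicate and converted to double strands by primer extension. It was incubated with 550 ng of human His-tagged MYC:MAX or MAX:MAX dimers from E. coli for 60 min at room temperature in Tris-KCl buffer, pH 7.5, with NP40, BSA and poly(dA-dT) competitor, and bound protein was detected with anti-MAX and secondary antibodies and scanned at 543 nm.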
“CCGGCTGATCTCACGTATTAATAGCTAAGATTACTATATCGACG”: the binding signal was -0.038 log2 normalized fluorescence.

Take “CCGGCCGACACGTGTTATTAATAGCTAAGATTACTATATCGACG”: the binding signal was 3.4 log2 normalized fluorescence.

As to “CCGGCTTACACGTGTTATTAATAGCTAAGATTACTATATCGACG”, the binding signal was 3.4 log2 normalized fluorescence.

Turning to “CCGGCTGAAGAGTGGTATTAATAGCTAAGATTACTATATCGACG”, the binding signal is 0.0783 log2 normalized fluorescence.

In the case of “CCGGCTGACACGTCGTTTTAATAGCTAAGATTACTATATCGACG”, the binding signal was 1.92 log2 normalized fluorescence.

On to “CCGGCTACTACGTGGTATTAATAGCTAAGATTACTATATCGACG”, for which the binding signal was 1.83 log2 normalized fluorescence.

On to “CCGGCTGACACGTGAAGTTAATAGCTAAGATTACTATATCGACG”, for which the binding signal was 3.15 log2 normalized fluorescence.

For “CCGGCTGACACGTTTAATTAATAGCTAAGATTACTATATCGACG”, the binding signal was 2.59 log2 normalized fluorescence.

Regarding “CCGGCGCGCACGTGGTATTAATAGCTAAGATTACTATATCGACG”, the binding signal is 3.39 log2 normalized fluorescence.

Regarding “CCGGCTAACACGCGGTATTAATAGCTAAGATTACTATATCGACG”, the binding signal is 3.35 log2 normalized fluorescence.

Turning to “CCGGCTGACGGGCGGTATTAATAGCTAAGATTACTATATCGACG”, the binding signal was -0.202 log2 normalized fluorescence.

In the case of “CCGGCTGCGACGTGGTATTAATAGCTAAGATTACTATATCGACG”, the binding signal is 2.27 log2 normalized fluorescence.

For “CCGGCTGACACGTGTTTTTAATAGCTAAGATTACTATATCGACG”, the binding signal is 3.34 log2 normalized fluorescence.

Take “CCGGCTGACCTGTGGTATTAATAGCTAAGATTACTATATCGACG”: the binding signal is 0.594 log2 normalized fluorescence.

As for “CCGGCTGACACTACGTATTAATAGCTAAGATTACTATATCGACG”, the binding signal was -0.11 log2 normalized fluorescence.

With “CCGGCTTTCACGTGGTATTAATAGCTAAGATTACTATATCGACG”, the binding signal is 3.41 log2 normalized fluorescence.

For the sequence “CCGGCTGACACGGCTTATTAATAGCTAAGATTACTATATCGACG”, the binding signal was 0.66 log2 normalized fluorescence.

Turning to “CCGGCTGCCACGTGGAATTAATAGCTAAGATTACTATATCGACG”, the binding signal is 3.31 log2 normalized fluorescence.

For “CCGGCTGACACACGGTCTTAATAGCTAAGATTACTATATCGACG”, the binding signal is 1.84 log2 normalized fluorescence.

For “CCGGCTGACACGAGGTATTAATAGCTAAGATTACTATATCGACG”, the binding signal was 3.08 log2 normalized fluorescence.

Consider “CCGGCTGACACGTGGAGTTAATAGCTAAGATTACTATATCGACG”, for which the binding signal was 2.99 log2 normalized fluorescence.

“CCGGCTGACAAATCGTATTAATAGCTAAGATTACTATATCGACG”: the binding signal was -0.658 log2 normalized fluorescence.

As for “CCGGCTCCGACGTGGTATTAATAGCTAAGATTACTATATCGACG”, the binding signal was 2.2 log2 normalized fluorescence.

Regarding “CCGGCTGAGCAGGGGTATTAATAGCTAAGATTACTATATCGACG”, the binding signal was 0.451 log2 normalized fluorescence.

For the sequence “CCGGCTGACACGTGTGGTTAATAGCTAAGATTACTATATCGACG”, the binding signal was 3.39 log2 normalized fluorescence.

On to “CCGGCCGACACGTGCTTTTAATAGCTAAGATTACTATATCGACG”, for which the binding signal was 3.21 log2 normalized fluorescence.

In the case of “CCGGCTAGCACGTGGCATTAATAGCTAAGATTACTATATCGACG”, the binding signal is 3.24 log2 normalized fluorescence.

“CCGGCTGACACGTGGACTTAATAGCTAAGATTACTATATCGACG”: the binding signal is 3.07 log2 normalized fluorescence.

On to “CCGGCGCCCACGTGGTATTAATAGCTAAGATTACTATATCGACG”, for which the binding signal is 3.43 log2 normalized fluorescence.

Take “CCGGCTGATTCACGGTATTAATAGCTAAGATTACTATATCGACG”: the binding signal was 0.000807 log2 normalized fluorescence.

“CCGGCTGAACGCAAGTATTAATAGCTAAGATTACTATATCGACG”: the binding signal was 0.234 log2 normalized fluorescence.

Take “CCGGCTGACACGTGCACTTAATAGCTAAGATTACTATATCGACG”: the binding signal was 3.13 log2 normalized fluorescence.

“CCGGCTGAATGTCTGTATTAATAGCTAAGATTACTATATCGACG”: the binding signal was 0.29 log2 normalized fluorescence.

Regarding “CCGGCCGCCACGTAGTATTAATAGCTAAGATTACTATATCGACG”, the binding signal is 1.58 log2 normalized fluorescence.

“CCGGCTTCCACGTGGTATTAATAGCTAAGATTACTATATCGACG”: the binding signal was 3.13 log2 normalized fluorescence.

Turning to “CCGGCTGACATTTGGTGTTAATAGCTAAGATTACTATATCGACG”, the binding signal is -0.316 log2 normalized fluorescence.

For “CCGGCTGATGCCCTGTATTAATAGCTAAGATTACTATATCGACG”, the binding signal was -0.309 log2 normalized fluorescence.

With “CCGGCAGACATGTGGTGTTAATAGCTAAGATTACTATATCGACG”, the binding signal is 3.1 log2 normalized fluorescence.

Regarding “CCGGCTGAACTACCGTATTAATAGCTAAGATTACTATATCGACG”, the binding signal is -0.334 log2 normalized fluorescence.

On to “CCGGCTAACACGTGGTTTTAATAGCTAAGATTACTATATCGACG”, for which the binding signal was 3.27 log2 normalized fluorescence.

With “CCGGCTGACACGTGTAGTTAATAGCTAAGATTACTATATCGACG”, the binding signal is 3.17 log2 normalized fluorescence.

Turning to “CCGGCCGACACGTGCTATTAATAGCTAAGATTACTATATCGACG”, the binding signal was 3.18 log2 normalized fluorescence.

For “CCGGCGGTCACGTGGTATTAATAGCTAAGATTACTATATCGACG”, the binding signal is 3.37 log2 normalized fluorescence.

Take “CCGGCTGGTACGTGGTCTTAATAGCTAAGATTACTATATCGACG”: the binding signal was 1.03 log2 normalized fluorescence.

On to “CCGGCTGACACGTTGGATTAATAGCTAAGATTACTATATCGACG”, for which the binding signal was 3.03 log2 normalized fluorescence.

Regarding “CCGGCTAGCACGTGTTTTTAATAGCTAAGATTACTATATCGACG”, the binding signal was 3.52 log2 normalized fluorescence.

For “CCGGCTGACACGTGCAATTAATAGCTAAGATTACTATATCGACG”, the binding signal is 3.47 log2 normalized fluorescence.

On to “CCGGCTGACGGTTCGTATTAATAGCTAAGATTACTATATCGACG”, for which the binding signal is -0.498 log2 normalized fluorescence.

On to “CCGGCCGTCACGTGGTATTAATAGCTAAGATTACTATATCGACG”, for which the binding signal is 3.18 log2 normalized fluorescence.

“CCGGCTGTGACGTGGTATTAATAGCTAAGATTACTATATCGACG”: the binding signal was 1.45 log2 normalized fluorescence.

For “CCGGCAGACACGAGGTATTAATAGCTAAGATTACTATATCGACG”, the binding signal is 3.44 log2 normalized fluorescence.

Consider “CCGGCGTATACGTGGTATTAATAGCTAAGATTACTATATCGACG”, for which the binding signal was 1.62 log2 normalized fluorescence.

Take “CCGGCTGACAAGCAGTATTAATAGCTAAGATTACTATATCGACG”: the binding signal was -0.299 log2 normalized fluorescence.

As to “CCGGCACACACGTGGTATTAATAGCTAAGATTACTATATCGACG”, the binding signal is 3.32 log2 normalized fluorescence.

As to “CCGGCTGAGACGTGGTCTTAATAGCTAAGATTACTATATCGACG”, the binding signal is 1.44 log2 normalized fluorescence.

Take “CCGGCGGACACGCGGTATTAATAGCTAAGATTACTATATCGACG”: the binding signal is 3.26 log2 normalized fluorescence.

As to “CCGGCTGAGTCCTCGTATTAATAGCTAAGATTACTATATCGACG”, the binding signal is -0.692 log2 normalized fluorescence.

Consider “CCGGCGTTCACGTGGTATTAATAGCTAAGATTACTATATCGACG”, for which the binding signal was 3.37 log2 normalized fluorescence.

In the case of “CCGGCTGACACGTATCATTAATAGCTAAGATTACTATATCGACG”, the binding signal was 1.42 log2 normalized fluorescence.

As to “CCGGCATAGTATACAATTTAATAGCTAAGATTACTATATCGACG”, the binding signal is 0.0214 log2 normalized fluorescence.
